Assay results as given in PubChem BioAssay.
Values joined by “and” are separate entries in the source; they are usually repeats but may differ in a detail not shown here. Identical values can stand only once. Where a structure was tested more than once in an assay, its records may differ in their call. Active and inactive are the calls of the source.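 Rule for the calls, unless noted: active = compound that reduces growth-factor-driven endothelial tube area in a mixed cell culture, no cutoff stated; inactive = the rest.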

Legend:
[1] = stimulators of nuclear beta-catenin in C2C12, primary screen, imaging, WNT3A-conditioned medium, mouse C2C12, NPC library (AID 1117326; in the data active = nuclear beta-catenin stimulation mostly above about 4.2%, no sharp cut-off; inactive = mostly below about 10%; note: reference of the scale not given here); conditions: stronger effect = higher value
[2] = stimulators of insulin release from INS-1E, primary screen, cell-based, 5 mM glucose, NPC library (AID 1117329;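 active = compound raises insulin release from rat beta cells at 5 mM glucose, no numeric limit stated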; note: reference of the scale not given here); conditions: rat INS-1E insulin secretion, at 10 µM, stronger effect = higher value
[3] = growth inhibition of GSK3B-pretreated HCT116 cells – cell-based, CellTiter-Glo, 0.2 to 20 µM (AID 1117336;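 active = compounds lowering colon cancer cell viability after pretreatment blocking the GSK3B kinase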); conditions: HCT116 viability after GSK3B inhibitor, at 20 µM, stronger effect = higher value
[4] = inhibition of endothelial tube formation, primary screen, imaging, VEGF stimulated, CD31 staining, tube area, NPC library (AID 1117340); conditions: VEGF-stimulated ADSC/ECFC co-culture, at 10 µM, stronger effect = higher value
[5] = glucagon-like peptide 1 release enhancers, primary assay, NCI-H716 cell line, NPC library (AID 1117341;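 active = compound raises GLP1 secretion from the human gut endocrine cells, with no numeric limit stated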; note: reference of the scale not given here); conditions: NCI-H716 cells, at 10 µM, stronger effect = higher value
[6] = HCT116 colon cancer cell growth inhibition, primary screen, CellTiter-Glo luminescence, NPC library (AID 1117342;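 active = compounds that lower survival of HCT116 colon cancer cells in the luminescence readout, no numeric limit stated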); conditions: at 20 µM (top of the series)
[7] = CellTiter-Glo luminescent readout of SW480 viability loss, NPC library primary (AID 1117343;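 active = compounds that lower viability of the colon cancer cells in the luminescence readout, with no numeric limit stated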); conditions: CellTiter-Glo luminescence; at 20 µM (top of the series)
[8] = decreased DLD-1 cellular survival, CellTiter-Glo luminescent readout, NPC compound collection, primary HTS (AID 1117346;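 active = compounds that lower survival of DLD-1 colon cancer cells in the luminescence readout, no cutoff given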); conditions: DLD-1 viability, CellTiter-Glo luminescence; at 20 µM (top of the series)

SMILES | nuclear beta-catenin stimulation ([1]; at 10 µM) | nuclear beta-catenin stimulation ([1]; stimulation, at 2 µM) | insulin secretion stimulation [2] | viability decrease [3] | tube area decrease [4] | GLP1 secretion stimulation [5] | inhibition of viability [6] | viability decrease (inhibition) [7] | viability decrease (inhibition) [8]
NC(=Nc1ccccc1)Nc1ccccc1 | 0.2% (inactive) | 1.4% | 13.9% (inactive) | 24.6% (inactive) | 10.1% (inactive) | 2.8% (inactive) | -1% (inactive) | 77.3% (active) | 75.2% (active)
CCOc1ccc(C(=O)OCCN(CC)CC)cc1 | -1% (inactive) | -1.4% | -0.6% (inactive) | 6.1% (inactive) | -2.2% (inactive) | 1.9% (inactive) | 43.8% (inactive) | 20.4% (inactive) | 8.4% (inactive)
COc1cc2c(cc1OC)C(C(C(=O)N(CCc1ccc(OC)c(OC)c1OC)CCc1ccc(OC)c(OC)c1OC)c1ccccc1)=NCC2 (configuration not stated) | 4.4% (inactive) | 8.3% | -0.9% (inactive) | 74.1% (active) | 20.6% (inactive) | 4.1% (inactive) | 83.5% (active) | 87.9% (active) | 69.8% (active)
C[C@@H](N)C(=O)O | 1.4% (inactive) | 0% | -2.7% (inactive) | 9% (inactive) | 15.4% (inactive) | 5.9% (inactive) | 11.2% (inactive) | 44.4% (inactive) | 20.8% (inactive)
CC(=O)c1cc2ccccc2s1 | 2.1% (inactive) | 1.1% | -1.3% (inactive) | 32.7% (inactive) | -3.8% (inactive) | 0.1% (inactive) | 31.2% (inactive) | 32.8% (inactive) | 26.6% (inactive)
CC(=O)N1C[C@H](O)C[C@H]1C(=O)O | 0.5% (inactive) | -0.3% | -0.3% (inactive) | -2.7% (inactive) | -1.7% (inactive) | -0.9% (inactive) | 7.13% (inactive) | 8.1% (inactive) | 4% (inactive)
CCCN(CCc1cccs1)[C@H]1CCc2c(O)cccc2C1 | 0.6% (inactive) | -2.2% | 8.95% (inactive) | 48.4% (inactive) | 0.6% (inactive) | 2.4% (inactive) | 65.2% (active) | 30.3% (inactive) | 9.7% (inactive)
OCC(O)CS (configuration not stated) | -0.5% (inactive) | 0.8% | 0.7% (inactive) | -84.2% (inactive) | 27.8% (inactive) | 0.4% (inactive) | 6.77% (inactive) | -24% (inactive) | -8.2% (inactive)
CO[C@@H]1[C@@H](O[C@@H]2O[C@H](C)[C@@H](O[C@H]3C[C@@](C)(O)[C@@H](O)[C@H](C)O3)[C@H](N(C)C)[C@H]2O)[C@@H](CC=O)C[C@@H](C)[C@@H](O[C@@H]2CC[C@H](N(C)C)[C@@H](C)O2)/C=C/C=C/C[C@@H](C)OC(=O)C[C@H]1OC(C)=O | -0.1% (inactive) | -1.2% | 3.3% (inactive) | 0.2% (inactive) | 3% (inactive) | 9.9% (inactive) | 23.2% (inactive) | 59.8% (active) | 18.7% (inactive)
Cc1cc(CC(=O)O)c(C)n1-c1ccc(Cl)cc1 | -0.5% (inactive) | -0.4% | 2.3% (inactive) | -14.4% (inactive) | 1.3% (inactive) | -0.2% (inactive) | 7.9% (inactive) | 11.7% (inactive) | -14.3% (inactive)
CN(C)CCN1CCN(c2cccc(Cl)c2)C1=O | 0.8% (inactive) | 0.1% | 2.6% (inactive) | 10.9% (inactive) | 8% (inactive) | 4% (inactive) | 50% (active) | 7.4% (inactive) | -1.8% (inactive)
O=C(Nc1ccc([N+](=O)[O-])cc1)Nc1ccc([N+](=O)[O-])cc1 | 3.2% (inactive) | 1.9% | -3.6% (inactive) | -7.9% (inactive) | 62.3% (active) | -0.9% (inactive) | -44.5% (inactive) | 44.3% (inactive) | -16.4% (inactive)
O=C(Nc1ccc(Cl)cc1)Nc1ccc(Cl)c(Cl)c1 | 35.1% (inactive) | 0.3% | -3.4% (inactive) | 92.2% (active) | 103% (active) | -3.2% (inactive) | 84.6% (active) | 116% (active) | 94.1% (active)
COc1ccc2cc(C=O)ccc2c1 | 0.1% (inactive) | 0.2% | 0.95% (inactive) | 17.4% (inactive) | -8.2% (inactive) | -3.7% (inactive) | 16.4% (inactive) | 7% (inactive) | 5.8% (inactive)
CC(C)(C)c1nnc(NS(=O)(=O)c2ccc(N)cc2)s1 | 0.1% (inactive) | -1.2% | 3.45% (inactive) | 7.2% (inactive) | -5.2% (inactive) | 0.7% (inactive) | -2.9% (inactive) | 54.4% (active) | -5.4% (inactive)
C=Cc1c(C)c2cc3nc(cc4[nH]c(cc5nc(cc1[nH]2)C(C)=C5CCC(=O)O)c(CCC(=O)OC)c4C)[C@@]1(C)C3=CC=C(C(=O)OC)[C@@H]1C(=O)OC | 16.7% (inactive) | 0.4% | 1.5% (inactive) | 97.7% (active) | -206% (inactive) | -1.9% (inactive) | 92.4% (active) | 98.2% (active) | 99.9% (active)
O=C(O)[C@@H]1CSCN1 | 0% (inactive) | 0.2% | -2.5% (inactive) | -3.1% (inactive) | 16.2% (inactive) | -0.4% (inactive) | 3.3% (inactive) | 38.4% (inactive) | 11.6% (inactive)

SMILES | nuclear beta-catenin stimulation ([1]; at 10 µM) | nuclear beta-catenin stimulation ([1]; stimulation, at 2 µM) | insulin secretion stimulation [2] | viability decrease [3] | tube area decrease [4] | GLP1 secretion stimulation [5] | inhibition of viability [6] | viability decrease (inhibition) [7] | viability decrease (inhibition) [8]
CC(NN)c1ccccc1 (configuration not stated) | 1.9% (inactive) | -2.2% | 3.35% (inactive) | 13.8% (inactive) | -6.7% (inactive) | -0.4% (inactive) | 9.9% (inactive) | 4.9% (inactive) | 14.8% (inactive)
O=C(Nc1ccc(Cl)c(Cl)c1)C1CC1 | 0.1% (inactive) | 0.9% | 2.2% (inactive) | 25.6% (inactive) | 24.7% (inactive) | -0.1% (inactive) | 43.4% (inactive) | 25.2% (inactive) | 9.7% (inactive)
COC(=O)/C=C(/C)N | 0.7% (inactive) | 2.2% | -0.8% (inactive) | 17.3% (inactive) | -6% (inactive) | 2.3% (inactive) | -17.5% (inactive) | 2.9% (inactive) | -8.3% (inactive)
O=C(O)CCCC[P+](c1ccccc1)(c1ccccc1)c1ccccc1 | -2.3% (inactive) | -0.2% | 3.5% (inactive) | -11% (inactive) | 7.8% (inactive) | 2.8% (inactive) | -8.2% (inactive) | -3.6% (inactive) | 2.9% (inactive)
N#CCC(=O)NN | 0.4% (inactive) | 2.7% | -0.7% (inactive) | 4.45% (inactive) | 0.1% (inactive) | -0.8% (inactive) | 1.9% (inactive) | 13.4% (inactive) | 4.5% (inactive)
Nc1ccc2c(c1)CN1C(=O)c3ccccc3C1=N2 | 3.6% (inactive) | -0.3% | 4.2% (inactive) | 44.4% (inactive) | 44.6% (active) | 2% (inactive) | 13.1% (inactive) | 79.4% (active) | 28.1% (inactive)
OC[C@@H](O)[C@H](O)[C@H](O)[C@@H](O)CO | 0.7% (inactive) and 2.5% (inactive) | -0.3% and 1% | 0.1% (inactive) and 1.8% (inactive) | -25.2% (inactive) and 11.4% (inactive) | 3.7% (inactive) and 50.5% (active) | 0.3% (inactive) and -1.2% (inactive) | -3.33% (inactive) and -2.5% (inactive) | 4.1% (inactive) and 1.5% (inactive) | -1.5% (inactive) and -4.9% (inactive)
N[C@@H](Cc1cc(I)c(O)c(I)c1)C(=O)O | 15% (inactive) | 3.2% | -1% (inactive) | -3.6% (inactive) | 26.5% (inactive) | -3.4% (inactive) | 3.4% (inactive) | 24.1% (inactive) | -15.2% (inactive)
CCNC(=O)NCc1cccc(Cl)c1 | -1.7% (inactive) | -0.5% | 2.2% (inactive) | -2% (inactive) | 13.7% (inactive) | -2.9% (inactive) | 1.1% (inactive) | 1.2% (inactive) | -6.8% (inactive)
NCc1ccccc1Sc1ccccc1CO | 0.6% (inactive) | 1% | -0.8% (inactive) | -138% (inactive) | -11.8% (inactive) | 3.3% (inactive) | 6.13% (inactive) | 29.2% (inactive) | -10.7% (inactive)
CCOC(=O)C(C#N)=C(c1ccccc1)c1ccccc1 | 0.9% (inactive) | 1.8% | 6.6% (inactive) | -0.55% (inactive) | 2.6% (inactive) | -0.1% (inactive) | 26.4% (inactive) | 18.9% (inactive) | 15.2% (inactive)
CCNC(=O)NCCCOc1cccc(CN2CCCCC2)c1 | -0.4% (inactive) | -1.5% | 4.7% (inactive) | 1.2% (inactive) | 0.6% (inactive) | -0.5% (inactive) | 5% (inactive) | -19.1% (inactive) | -12.6% (inactive)
COc1cc(/C=C/C(=O)O[C@H]2CC[C@]34C[C@]35CC[C@]3(C)[C@@H]([C@H](C)CCC=C(C)C)CC[C@@]3(C)[C@@H]5CC[C@H]4C2(C)C)ccc1O | -1.5% (inactive) | -1.7% | 7.6% (inactive) | 2.6% (inactive) | -12.4% (inactive) | 0.5% (inactive) | 10% (inactive) | -10.1% (inactive) | -6.9% (inactive)
CCCOC(=O)c1cc(O)c(O)c(O)c1 | 4.2% (inactive) | 1.9% | -1.6% (inactive) | 43.1% (inactive) | 71.3% (active) | -2.1% (inactive) | 35.1% (inactive) | 78.3% (active) | 58.4% (active)
O=C(O)c1ccccc1Nc1cc(Cl)ccc1C(=O)O | 2% (inactive) | -1.8% | 0.5% (inactive) | 2.4% (inactive) | -18.4% (inactive) | 0.1% (inactive) | -1.2% (inactive) | -23.2% (inactive) | -18.7% (inactive)
Cc1ccc(C(C)OC(=O)C2(C)CCC(C(=O)O)C2(C)C)cc1 (configuration not stated) | -0.2% (inactive) | -2.1% | 2.1% (inactive) | -5% (inactive) | -0.8% (inactive) | 0.6% (inactive) | 0.3% (inactive) | -11.8% (inactive) | 14.4% (inactive)
